The results in this text go back to PubChem BioAssay (NCI).

The panel holds about 83,000 compounds, 20% with a hit somewhere; the sample as a whole holds those more often.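 Compound tested at a single concentration for 48 hours in 96-well plates; a percent growth value below 10 was scored as active.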 A number with no mark means an inactive call. Active and inactive are the calls of the source.

Among the test systems are SR leukemia; RPMI-8226 leukemia; OVCAR-8 ovarian; OVCAR-5 ovarian; OVCAR-4 ovarian; SK-OV-3 ovarian; IGROV1 ovarian; OVCAR-3 ovarian; HS 578T breast; NCI/ADR-RES ovarian; T-47D breast; BT-549 breast; MDA-MB-435 melanoma; SW-620 colon; MCF7 breast; HCT-116 colon; HCC-2998 colon; KM12 colon; MDA-MB-468 breast.
What all share (test): NCI-60 one-dose screen, 48 h (100 = growth as untreated, 0 = no growth, -100 = all killed)
Common to all, as to settings: 10 µM

Regarding `O=C(CNc1nc(-c2ccccc2)cs1)Nc1ccc(Cl)cc1[N+](=O)[O-]`, the growth with SR leukemia was 7.61% (active); in the assay on RPMI-8226 leukemia, 1.75% (active); in the assay with OVCAR-8 ovarian, 10.8%; in the assay on OVCAR-5 ovarian, -52.2% (active); in the assay with OVCAR-4 ovarian, 15.5%; with SK-OV-3 ovarian, -6.03% (active). Besides, the growth was 8.13% (active) in the assay on IGROV1 ovarian; -31.9% (active) in the assay on OVCAR-3 ovarian; -18.3% (active) in the assay on HS 578T breast; -30.7% (active) in the assay with NCI/ADR-RES ovarian; -32.6% (active) in the assay on T-47D breast; -46.6% (active) in the assay with BT-549 breast. Besides, the growth with MDA-MB-435 melanoma was -5.51% (active); in the assay with SW-620 colon, -60.6% (active); in the assay with MCF7 breast it was -59.3% (active); in the assay on HCT-116 colon, -22.8% (active); with HCC-2998 colon, -93.4% (active); with KM12 colon, -0.339% (active). For the same compound, the growth in the assay with MDA-MB-468 breast is -34.9% (active).

Regarding `CC(=O)Nc1ccc(-c2cn(-c3cccc(C(=O)Nc4cccc(OC(F)(F)F)c4)c3)nn2)cn1`, the growth with SR leukemia was 97.8%; in the assay on RPMI-8226 leukemia, 96%; in the assay with OVCAR-8 ovarian it was 57.1%; in the assay on OVCAR-5 ovarian, 108%; in the assay with OVCAR-4 ovarian, 102%; in the assay on SK-OV-3 ovarian, 93.9%. For the same compound, the growth with IGROV1 ovarian is 108%; with OVCAR-3 ovarian, 110%; with HS 578T breast, 53.7%; in the assay with NCI/ADR-RES ovarian it was 97.7%; in the assay with T-47D breast it was 93.2%; in the assay with BT-549 breast it was 96.7%. For the same compound, the growth with MDA-MB-435 melanoma is 61.4%; with SW-620 colon it was 90.1%; with MCF7 breast it was 70.1%; in the assay with HCT-116 colon, 88.6%; with HCC-2998 colon, 110%; in the assay with KM12 colon it was 30.1%. In addition, the growth with MDA-MB-468 breast is 86.7%.

As to `O=c1[nH]c2ccccc2cc1CSc1ccc(Nc2nccc(-c3ccc4c(c3)OCO4)n2)cc1`, the growth with SR leukemia is 81.7%; with RPMI-8226 leukemia, 81.3%; in the assay on OVCAR-8 ovarian, 75%; with OVCAR-5 ovarian, 98.3%; in the assay with OVCAR-4 ovarian, 27%; with SK-OV-3 ovarian it was 116%. The growth was 103% with IGROV1 ovarian; 50.7% with OVCAR-3 ovarian; 41.3% in the assay with HS 578T breast; 83.7% in the assay with NCI/ADR-RES ovarian; 75.5% in the assay with T-47D breast; 65.5% with BT-549 breast. For the same compound, the growth in the assay with MDA-MB-435 melanoma was 93.6%; in the assay on SW-620 colon, 80.6%; in the assay on MCF7 breast, 56%; with HCT-116 colon it was 84.1%; in the assay with HCC-2998 colon, 95.5%; with KM12 colon, 74.2%. Also, the growth with MDA-MB-468 breast was 72.5%.

As to `CC(=O)NS(=O)(=O)c1ccc(NC(=O)CSC2=NC(c3ccccc3)C(C(C)=O)=C(C)N2)cc1` (centres undefined), the growth in the assay with SR leukemia was 101%; with RPMI-8226 leukemia, 96%; in the assay on OVCAR-8 ovarian it was 115%; in the assay with OVCAR-5 ovarian, 104%; with OVCAR-4 ovarian, 113%; in the assay with SK-OV-3 ovarian it was 100%. Also, the growth in the assay on IGROV1 ovarian was 108%; in the assay with OVCAR-3 ovarian it was 133%; in the assay with HS 578T breast it was 107%; in the assay with NCI/ADR-RES ovarian it was 99.6%; with T-47D breast it was 99.7%; with BT-549 breast, 116%. Also, the growth was 104% with MDA-MB-435 melanoma; 106% in the assay with SW-620 colon; 95.2% with MCF7 breast; 102% with HCT-116 colon; 108% in the assay with HCC-2998 colon; 104% in the assay with KM12 colon. Moreover, the growth in the assay on MDA-MB-468 breast was 110%.

For `CC(=O)c1cc(C(=O)N2c3ccccc3Sc3ccccc32)n2ccc(C)cc12`, the growth in the assay with SR leukemia is 6.72% (active); in the assay with RPMI-8226 leukemia it was 19.8%; with OVCAR-8 ovarian, 45.9%; with OVCAR-5 ovarian it was 66.8%; in the assay on OVCAR-4 ovarian, 51.7%; in the assay with SK-OV-3 ovarian, 99.8%. For the same compound, the growth in the assay with IGROV1 ovarian was 37.1%; in the assay with OVCAR-3 ovarian it was 58%; in the assay on HS 578T breast, 53.7%; with NCI/ADR-RES ovarian it was 18.4%; in the assay with T-47D breast, 20.8%; with BT-549 breast, 16%. Also, the growth with MDA-MB-435 melanoma was 28%; in the assay with SW-620 colon it was 25.6%; in the assay with MCF7 breast it was 26.5%; in the assay on HCT-116 colon, 7.08% (active); in the assay on HCC-2998 colon, 32.7%; in the assay with KM12 colon it was 28.3%. In addition, the growth in the assay on MDA-MB-468 breast is 3.44% (active).

Consider `O=c1[nH]c2ccc(Cl)cc2cc1CSc1ccc(Nc2nccc(-c3ccc4ccccc4c3)n2)cc1`, for which the growth in the assay on SR leukemia is 88%; with RPMI-8226 leukemia it was 69.1%; in the assay on OVCAR-8 ovarian, 9.55% (active); with OVCAR-5 ovarian, 95%; in the assay on OVCAR-4 ovarian, -25.7% (active); in the assay on SK-OV-3 ovarian, 126%. In addition, the growth in the assay with IGROV1 ovarian was 99.4%; in the assay on OVCAR-3 ovarian, -1.45% (active); with HS 578T breast it was 66.2%; in the assay with NCI/ADR-RES ovarian it was 59.8%; with T-47D breast, 100%; in the assay with BT-549 breast, 83.4%. For the same compound, the growth in the assay on MDA-MB-435 melanoma is 84.7%; in the assay with SW-620 colon, 17.6%; with MCF7 breast it was 29.2%; with HCT-116 colon, 55%; in the assay with HCC-2998 colon, 79.6%; in the assay on KM12 colon, 53%. For the same compound, the growth in the assay on MDA-MB-468 breast was 15.2%.

`N#Cc1ccc(-c2nn(-c3ccc(C(=O)O)cc3)cc2CNc2cc(Cl)cc(Cl)c2)cc1`: the growth is 36.5% with SR leukemia; 21.6% in the assay with RPMI-8226 leukemia; 47.6% in the assay with OVCAR-8 ovarian; 84% with OVCAR-5 ovarian; 65.4% in the assay on OVCAR-4 ovarian; 126% with SK-OV-3 ovarian. In addition, the growth in the assay with IGROV1 ovarian was 52.5%; with OVCAR-3 ovarian, 45.7%; in the assay on HS 578T breast it was 50.2%; in the assay with NCI/ADR-RES ovarian, 17.2%; in the assay with T-47D breast, 25.9%; with BT-549 breast, -1.57% (active). The growth in the assay on MDA-MB-435 melanoma is 40.1%; with SW-620 colon it was 49.2%; in the assay with MCF7 breast it was 27.3%; with HCT-116 colon it was 12.5%; with HCC-2998 colon it was 9.16% (active); in the assay on KM12 colon it was 18.6%. For the same compound, in the assay on MDA-MB-468 breast, the growth was 43.4%.

For the compound `Cc1ccc(C(=O)NNC(=O)CSc2nc3ccccc3c(=O)[nH]2)cc1`, the growth with SR leukemia is 73%; in the assay with RPMI-8226 leukemia it was 105%; in the assay with OVCAR-8 ovarian, 97.8%; with OVCAR-5 ovarian it was 104%; with OVCAR-4 ovarian, 104%; in the assay with SK-OV-3 ovarian, 116%. Also, the growth in the assay on IGROV1 ovarian is 102%; in the assay with OVCAR-3 ovarian, 103%; in the assay with HS 578T breast, 97.5%; in the assay on NCI/ADR-RES ovarian, 101%; in the assay on T-47D breast, 95.8%; in the assay with BT-549 breast, 94.2%. In addition, the growth is 101% in the assay on MDA-MB-435 melanoma; 103% with SW-620 colon; 92.3% in the assay with MCF7 breast; 107% in the assay on HCT-116 colon; 105% with HCC-2998 colon; 107% in the assay on KM12 colon. The growth with MDA-MB-468 breast was 84.6%.

Regarding `N#Cc1ccc(-c2nn(-c3ccc(C(=O)O)cc3)cc2CNc2cc(Cl)cc(C(F)(F)F)c2)cc1`, the growth in the assay on SR leukemia is 1.72% (active); in the assay on RPMI-8226 leukemia it was 1.01% (active); with OVCAR-8 ovarian, 20.1%; in the assay on OVCAR-5 ovarian, 59.8%; with OVCAR-4 ovarian, 27.8%; with SK-OV-3 ovarian it was 55.2%. Besides, the growth with IGROV1 ovarian was 34.7%; in the assay on OVCAR-3 ovarian, 22%; with HS 578T breast it was -0.292% (active); in the assay with NCI/ADR-RES ovarian, 1.78% (active); in the assay on T-47D breast, 8.34% (active); in the assay with BT-549 breast, -22.5% (active). Besides, the growth in the assay on MDA-MB-435 melanoma was 9.7% (active); with SW-620 colon, 21.2%; in the assay with MCF7 breast, 5.75% (active); in the assay with HCT-116 colon, -2.71% (active); with HCC-2998 colon it was -27.7% (active); in the assay with KM12 colon, 4.92% (active). For the same compound, the growth in the assay on MDA-MB-468 breast was -13.7% (active).

For `CN1CCN(Cc2ccc(C(=O)Nc3cccc(Nc4ccc5c(O)cccc5n4)c3)cc2C(F)(F)F)CC1`, the growth in the assay with SR leukemia was 4.88% (active); in the assay on RPMI-8226 leukemia, -10.6% (active); in the assay on OVCAR-8 ovarian, -19.5% (active); in the assay with OVCAR-5 ovarian, -48.7% (active); in the assay with OVCAR-4 ovarian, -13.1% (active); with SK-OV-3 ovarian, -46.6% (active). The growth with IGROV1 ovarian is -54.6% (active); in the assay on OVCAR-3 ovarian, -23% (active); with HS 578T breast, -37.5% (active); in the assay with NCI/ADR-RES ovarian, -0.427% (active); in the assay on T-47D breast, -36.8% (active); in the assay with BT-549 breast, -58.4% (active). The growth in the assay with MDA-MB-435 melanoma is -91.6% (active); with SW-620 colon, -84% (active); in the assay on MCF7 breast it was -67.1% (active); in the assay on HCT-116 colon, -43.9% (active); in the assay with HCC-2998 colon it was -93.2% (active); with KM12 colon, -76.7% (active). In the assay on MDA-MB-468 breast, the growth is -92.7% (active).

Turning to `CN1C(=O)N(C)C2SC(N/N=C/c3ccccc3)=NC21` (centres undefined), the growth was 13.6% with SR leukemia; 97.4% in the assay on RPMI-8226 leukemia; 97.1% with OVCAR-8 ovarian; 94.4% in the assay with OVCAR-5 ovarian; 94.6% with OVCAR-4 ovarian; 95.7% in the assay with SK-OV-3 ovarian. Further, the growth is 64.5% in the assay with IGROV1 ovarian; 25.1% with OVCAR-3 ovarian; 66.1% with HS 578T breast; 44.6% in the assay on NCI/ADR-RES ovarian; 69.5% in the assay on T-47D breast; 58.7% in the assay on BT-549 breast. Also, the growth with MDA-MB-435 melanoma was -13.7% (active); in the assay with SW-620 colon, 38.3%; in the assay with MCF7 breast, 41%; in the assay on HCT-116 colon, 51.5%; in the assay with HCC-2998 colon it was 81.9%; with KM12 colon, 46.7%. The growth with MDA-MB-468 breast is 10% (active).
